Data: the supplement of paper PMC3334620
Over roughly 33,000 sequences, “E-score (-0.5 to 0.5)” has its median near -0.0014; the highest 2% begin near 0.25. The entries come from a sample that favours the highest values as a whole.

biological target: T1, Cad1 (UniProt P24813); assay: PBM E-score (8-mer binding enrichment) (E-score (-0.5 to 0.5)); higher = stronger / more preferred TF binding; settings: protein concentration: 100 nM; construct: GST-full length
T1 sequence: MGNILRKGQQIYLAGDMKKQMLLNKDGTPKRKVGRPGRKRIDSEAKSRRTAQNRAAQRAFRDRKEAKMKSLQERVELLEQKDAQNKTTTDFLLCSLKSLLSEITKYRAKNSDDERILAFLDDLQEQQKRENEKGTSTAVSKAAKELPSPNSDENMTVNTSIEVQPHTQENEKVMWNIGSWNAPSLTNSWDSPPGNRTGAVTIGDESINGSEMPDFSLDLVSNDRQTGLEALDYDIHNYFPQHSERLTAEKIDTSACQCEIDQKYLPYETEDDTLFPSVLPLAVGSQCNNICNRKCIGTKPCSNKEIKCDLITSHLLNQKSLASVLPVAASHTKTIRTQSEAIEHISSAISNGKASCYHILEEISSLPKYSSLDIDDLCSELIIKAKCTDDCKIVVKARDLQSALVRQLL
Description: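 Universal 'all 10-mer' protein binding microarrays (Agilent AMADID 015681) probed with GST-tagged S. cerevisiae TFs (full-length or DBD) made by in vitro transcription/translation (PURExpress), about 100-200 nM. Bound TF was detected with fluorescent anti-GST. Each ungapped 8-mer (which stands for itself and its reverse complement) is scored by the PBM enrichment score (E-score), a modified Wilcoxon-Mann-Whitney statistic from -0.5 to +0.5, computed with the Universal PBM Analysis Suite. Scale: above 0.35 generally sequence-specific binding.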

Sequence	PBM E-score
ATTTGGAG	-0.204
ATACTCTA	-0.0262
GCCGGGAC	-0.0972
ATTACCAC	0.161
AAATATAT	0.305
CATACATA	0.161
TAAAATTA	0.297
AAATTTGG	0.075
CTCTCTTC	-0.215
CTCGCGAA	0.0936
AGCGAAAA	-0.0296
CGAGCGAC	0.0243
GACAAATC	0.306
CGTATGGC	0.14
CCGGGGAC	-0.235
AGCCCGAC	-0.149
CGTGATCA	0.123
ACATCCCG	0.147
AACGGAAT	0.269
ACGCAGAC	0.0915
AATAGCGA	0.214
GGAATTAC	0.21
GTATTAAA	0.0777

Sequence	PBM E-score
CGGACGAA	0.274
ACATTAAA	0.11
AAATTAAG	0.0523
AATTATAG	0.0146
ACTGTAAG	0.167
ACTAATCT	0.135
ATGTAAGG	0.0288
ATTTGTTC	0.265
ACCTTTAG	-0.142
TGTGAAAA	0.103
CAACGATA	0.174
AGGGGTCA	-0.304
ATTATTCC	0.131
ACAACCAT	0.281
AAACGTAC	0.0592
ATACACCA	0.12
ATAATGAA	0.166
TGACAAAA	0.251
CCTTACTA	0.211
CCGCGCGC	0.144
GATTAGAA	0.0793
CGTACTTC	0.096
AGAGACGG	0.0418

Sequence	PBM E-score
ATTGTCCG	0.271
AGGACACC	0.00026
ATGACTAA	0.377
ATGAATCA	0.0957
AGGACCCA	-0.22
CGACCTAG	0.0727
GGCGCGTA	-0.0178
CTCCTACC	-0.236
ATGAACGC	0.252
TAGAGTCA	-0.321
GTTACGTA	0.0792
CAAGTACG	-0.268
CGTTAGCC	0.0683
AATTTATC	0.293
GCATGACA	0.0476
GAGTAACA	-0.00744
TCGATTAA	0.301
ATTAATCA	0.436
AAGGTGAG	-0.192
TAGTATCA	0.265
TCTAAAAA	-0.0235
CCGCGAAG	0.12
CCAGCCCG	-0.102

Sequence	PBM E-score
CCCAAAAA	-0.0252
CAACTAGG	0.079
ACGGACTC	-0.0126
ACGAAAAC	0.259
CGATCGGA	0.0447
GGCGCTAA	-0.0255
AACGAAAC	0.187
AGAACAAA	0.247
GCGCCCAA	0.143
GATGACAA	0.304
AGGTAAAC	0.105
ATTTGTAC	0.119
TCTTACAA	0.0371
AATACACC	0.255
ATTAGATA	0.211
GGCGTCCC	-0.213
AAATTAAA	0.257
CTCGTAAA	0.0173
AATCGACT	-0.039
TCTTATCA	0.267
AAACATAG	-0.0611
AGTAATCC	0.229
CGCATGTC	0.0303

Sequence	PBM E-score
GGCGCGCA	0.195
AGCTGAAT	-0.00032
TTAACTAA	0.291
ACCTTCAT	-0.0561
AGTAATAC	0.21
AATTACTA	0.32
ATAGGTGA	-0.0537
CGTAGATA	0.113
TATTGCAA	0.19
GATTTATA	0.319
GTAGGAGA	-0.124
GACAGCGC	0.14
ACATATTA	0.317
TATTAACA	0.25
CGGAAACG	-0.0175
CACCGAAA	0.12
ACAATTGG	-0.0197
GGTAAACA	0.124
ATACTTGC	0.0566
